For eight compounds, growth results are on record in PubChem BioAssay (NCI).

About 83,000 compounds went through this panel and 20% of them were active in at least one assay; those are over-represented in the sample as a whole.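 The endpoint reported here, percent growth, reads 100 for growth as untreated, 0 for no net growth and -100 for all cells dead.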 A number with no mark means an inactive call. The source made the active and inactive calls. The calls were made as follows: active = growth percent below 10; inactive = the rest.

Test systems include NCI-H23 lung; NCI-H226 lung; NCI-H322M lung; HOP-62 NSCLC; NCI-H460 lung; HOP-92 NSCLC; NCI-H522 lung; A549/ATCC NSCLC; 786-0 renal; COLO 205 colon; DU-145 prostate; K-562 leukemia; MALME-3M melanoma; MDA-MB-231 breast; RXF 393 renal; SF-268 CNS; SF-295 CNS; SF-539 CNS; UACC-257 melanoma; M14 melanoma.
What all share (experiment): NCI-60 one-dose screen, 48 h (100 = growth as untreated, 0 = no growth, -100 = all killed)
Settings in all cases: 10 µM unless noted

For the compound `Cc1ccc(Nc2nc(SC(C)C)nc(-c3ccccc3)c2C#N)cc1`, the growth in the assay on NCI-H23 lung was 86.1%; in the assay with NCI-H226 lung, 76.1%; with NCI-H322M lung it was 70.7%; with HOP-62 NSCLC, 72.2%; in the assay on NCI-H460 lung, 95.2%; in the assay with HOP-92 NSCLC it was 80.7%. Moreover, the growth in the assay with NCI-H522 lung is 83.7%; in the assay on A549/ATCC NSCLC, 96.2%; in the assay on 786-0 renal, 92.2%; in the assay on COLO 205 colon, 112%; with DU-145 prostate it was 104%; with K-562 leukemia, 103%. Besides, the growth is 75.3% with MALME-3M melanoma; 82.1% in the assay on MDA-MB-231 breast; 84.1% in the assay with RXF 393 renal; 82% in the assay with SF-268 CNS; 93.9% in the assay with SF-295 CNS; 84.3% with SF-539 CNS. Further, the growth in the assay with UACC-257 melanoma was 113%; in the assay on M14 melanoma, 116%.

On to `N#Cc1c(-c2cccs2)cc(-c2cnccn2)nc1SCC(=O)N/N=C/c1cccs1`, for which the growth is 56.6% in the assay on NCI-H23 lung; 68.9% in the assay with NCI-H226 lung; 73.1% in the assay on NCI-H322M lung; 38.8% with HOP-62 NSCLC; 20.8% in the assay with NCI-H460 lung; 30.1% in the assay on HOP-92 NSCLC. Besides, the growth in the assay on NCI-H522 lung is 73.1%; with A549/ATCC NSCLC, 19.4%; in the assay on 786-0 renal, 16.6%; in the assay with COLO 205 colon, 53.5%; with DU-145 prostate it was 37.3%; in the assay with K-562 leukemia it was 63.2%. In addition, the growth with MALME-3M melanoma is 39.2%; in the assay on MDA-MB-231 breast it was 40.3%; in the assay with RXF 393 renal, -1.38% (active); in the assay on SF-268 CNS it was 53.7%; in the assay with SF-295 CNS it was 48.8%; in the assay on SF-539 CNS, 9.8% (active). Besides, the growth with UACC-257 melanoma is 53.9%; with M14 melanoma it was 57.4%.

With `NC1C2CCC1CN(c1cnc(C(=O)Nc3cc(F)cc4cccnc34)cn1)C2` (stereo not given), the growth with NCI-H23 lung is 75.1%; in the assay on NCI-H226 lung, 75.7%; in the assay with NCI-H322M lung, 84.3%; in the assay on HOP-62 NSCLC it was 81.2%; in the assay with NCI-H460 lung it was 68.1%; in the assay on HOP-92 NSCLC, 47.9%. Moreover, the growth was 72.3% with NCI-H522 lung; 68.6% in the assay with A549/ATCC NSCLC; 67% in the assay on 786-0 renal; -0.393% (active) in the assay on COLO 205 colon; 71.2% in the assay on DU-145 prostate; 3.9% (active) in the assay with K-562 leukemia. Besides, the growth with MALME-3M melanoma is 49.5%; with MDA-MB-231 breast, 39.4%; in the assay on RXF 393 renal, 61.6%; in the assay on SF-268 CNS it was 73.5%; in the assay on SF-295 CNS it was 76.3%; in the assay on SF-539 CNS, 64.6%. Besides, the growth in the assay on UACC-257 melanoma is 98.3%; in the assay on M14 melanoma, 48.4%.

`NS(=O)(=O)c1nnc(/N=C/c2c(O)[nH]c3ccccc23)s1`: the growth with NCI-H23 lung was 96.3%; with NCI-H226 lung, 95%; with NCI-H322M lung, 104%; with HOP-62 NSCLC it was 86.6%; with NCI-H460 lung, 105%; in the assay with HOP-92 NSCLC it was 88.1%. For the same compound, the growth in the assay with NCI-H522 lung is 99.9%; in the assay on A549/ATCC NSCLC, 108%; in the assay with 786-0 renal, 98.2%; with COLO 205 colon it was 115%; in the assay on DU-145 prostate it was 114%; with K-562 leukemia it was 110%. The growth in the assay with MALME-3M melanoma is 109%; in the assay on MDA-MB-231 breast, 92.3%; in the assay with RXF 393 renal it was 118%; in the assay with SF-268 CNS, 102%; with SF-295 CNS, 99.2%; in the assay with SF-539 CNS it was 96.3%. The growth in the assay with UACC-257 melanoma is 107%; in the assay with M14 melanoma, 94%.

With `COc1cc2oc(-c3cccc(NC(=O)c4cccc([N+](=O)[O-])c4)c3)cc(=O)c2c(OC)c1OC`, the growth in the assay on NCI-H23 lung is 69%; with NCI-H226 lung it was 62.8%; in the assay with NCI-H322M lung it was 82.4%; with HOP-62 NSCLC, -36.4% (active); with NCI-H460 lung it was 51.2%; with HOP-92 NSCLC it was -0.118% (active). Moreover, the growth was 58.5% in the assay on NCI-H522 lung; 43.8% with A549/ATCC NSCLC; 65.6% in the assay with 786-0 renal; 85.8% with COLO 205 colon; 66.9% in the assay with DU-145 prostate; 60.3% with K-562 leukemia. In addition, the growth is 33.7% in the assay on MALME-3M melanoma; 41% with MDA-MB-231 breast; 36.4% in the assay on RXF 393 renal; 43.2% in the assay on SF-268 CNS; 79.8% with SF-295 CNS; -8.95% (active) in the assay with SF-539 CNS. Also, the growth was 88.2% in the assay on UACC-257 melanoma and 83.8% in the assay on M14 melanoma.

For `COc1ccc(-c2cc(-c3ccc(N(C)C)cc3)n3c(n2)nc2ccccc23)cc1`, the growth is 68% with NCI-H23 lung; 60.8% with NCI-H226 lung; 82.2% in the assay on NCI-H322M lung; 77.9% in the assay with HOP-62 NSCLC; 53.3% in the assay on NCI-H460 lung; -5.95% (active) with HOP-92 NSCLC. Also, the growth was 17.7% with NCI-H522 lung; 38.6% in the assay on A549/ATCC NSCLC; 42.8% with 786-0 renal; 59.4% in the assay with COLO 205 colon; 73.3% in the assay with DU-145 prostate; 20.8% with K-562 leukemia. The growth is 118% in the assay with MALME-3M melanoma; 75.2% in the assay with MDA-MB-231 breast; 86.5% in the assay on RXF 393 renal; 76.9% in the assay on SF-268 CNS; 48.6% with SF-295 CNS; 82.6% in the assay with SF-539 CNS. In addition, the figures for the growth in the assay on UACC-257 melanoma and with M14 melanoma were 58% and 29.1%, respectively.

In the case of `Cn1cc(-c2nnc(N)nc2-c2c[nH]c3ccc(F)cc23)c2cc(Br)ccc21`, the growth in the assay on NCI-H23 lung was 26.4%; with NCI-H226 lung it was 27.4%; in the assay on NCI-H322M lung, 41.8%; in the assay on HOP-62 NSCLC, 30.9%; with NCI-H460 lung it was 13.8%; in the assay with HOP-92 NSCLC it was 56.5%. Moreover, the growth with NCI-H522 lung was -0.551% (active); with A549/ATCC NSCLC, 38.6%; in the assay on 786-0 renal it was 21.5%; in the assay with COLO 205 colon it was 9.15% (active); with DU-145 prostate, 37.8%; in the assay on K-562 leukemia, 6.36% (active). For the same compound, the growth in the assay on MALME-3M melanoma was 41.7%; in the assay with MDA-MB-231 breast, 47.3%; in the assay with RXF 393 renal it was -12.7% (active); with SF-268 CNS, 39.7%; in the assay with SF-295 CNS, 9.61% (active); in the assay on SF-539 CNS, 7.43% (active). Further, the growth was 50.9% with UACC-257 melanoma and -6.09% (active) in the assay with M14 melanoma.

As for `N#C/C(=N\Nc1ccc(F)cc1)C(=O)Nc1cc(-c2ccccc2)nn1-c1ccccc1`, the growth in the assay on NCI-H23 lung was 0.456% (active); in the assay with NCI-H226 lung, 2.16% (active); in the assay on NCI-H322M lung it was 0.72% (active); in the assay on HOP-62 NSCLC, 18.2%; in the assay with NCI-H460 lung, 4.31% (active); in the assay on HOP-92 NSCLC, -21.3% (active). Besides, the growth in the assay on NCI-H522 lung is 6.57% (active); with A549/ATCC NSCLC, 11%; in the assay with 786-0 renal, 21.3%; in the assay on COLO 205 colon, -7.35% (active); in the assay on DU-145 prostate, 22.9%; in the assay with K-562 leukemia, 12.8%. Moreover, the growth with MALME-3M melanoma was -17% (active); in the assay on MDA-MB-231 breast it was -6.26% (active); in the assay with RXF 393 renal, -2.63% (active); in the assay on SF-268 CNS, 14.5%; in the assay with SF-295 CNS it was 2.07% (active); in the assay with SF-539 CNS, 8.69% (active). Besides, the growth with UACC-257 melanoma was -13.5% (active); in the assay with M14 melanoma, 18.3%.
